Test results as given in PubChem BioAssay.
Active and inactive are the calls of the source. Unless noted, the rule behind the calls is not given here.

Tests used:
[1] = test system: Wnt5a (protein binding on small-molecule microarray); test: small molecules binding Wnt5a protein – biophysical, small-molecule microarray, 635/667 nm fluorescence, primary screen (AID 1142); conditions: 635 nm fluorescence, higher = more signal;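 note: fluorescence read at 667 nm with signal to noise per printed feature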
[2] = ATP-based viability of Huh7 replicon cells – cell-based, CellTiter-Glo luminescence, basal, 48 h, cytotoxicity control for HCV replication inhibitor project, primary screen (AID 1143); conditions: higher = more signal, called active from +8 up or from −8 down;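 note: Huh7 hepatoma cells carrying a hepatitis C replication reporter with no stimulus; test concentration not given here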
[3] = Pseudomonas biofilm growth suppression – PAO1 strain, BacTiter-Glo luminescence, LB-PBS, primary screen (AID 1144); conditions: P. aeruginosa PAO1 biofilm, 12 h, higher = more signal
[4] = basal CRE-LacZ reporter activity in PC12 – cell-based, unstimulated, primary screen (AID 1145); conditions: no forskolin, luminescence, 4.5 h, higher = more signal, called active from +8 up or from −8 down
[5] = forskolin-driven CRE-LacZ activity in PC12 – cell-based, CRE-LacZ reporter, forskolin-stimulated, primary screen (AID 1146); conditions: luminescence, 4.5 h, higher = more signal, called active from +8 up or from −8 down;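 note: PC12 cells with 6xCRE LacZ reporter stimulated by forskolin 10 µM; beta-galactosidase reporter signal reflecting CREB driven transcription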
[6] = biological target: Streptavidin (Streptomyces avidinii) (UniProt P22629); test: compounds binding control protein streptavidin – biophysical, small-molecule microarray, 635/667 nm fluorescence, artefact control for SMM compound annotation, primary screen (AID 1147); conditions: higher = more signal;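 note: signal reflects streptavidin binding to arrayed compounds as a control protein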
[7] = probe aInhba binding on compound microarray – biochemical, small-molecule microarray, 635/667 nm fluorescence, primary screen (AID 1148); conditions: higher = more signal;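 note: score merges 667nm spot fluorescence with signal-to-noise for antibody binding to printed compounds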
Torsin-1A (Homo sapiens) [8] = biological target: Torsin-1A (Homo sapiens) (UniProt O14656); test: TOR1A wild-type binding on microarray – cell lysate, small-molecule microarray, lysate, 635/667 nm, primary screen (AID 1149); conditions: COS7 hTOR1A-WT lysate, 635 nm fluorescence, higher = more signal
Torsin-1A (Homo sapiens) [9] = biological target: Torsin-1A (Homo sapiens) (UniProt O14656); test: torsin A mutant lysate binding on microarrays – cell lysate, small-molecule microarray, COS7 lysate, 635/667 nm fluorescence, primary screen (AID 1150); conditions: COS7 hTOR1A mutant lysate, 635 nm fluorescence, higher = more signal;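 note: score pools 667 nm emission and signal to noise measuring lysate protein binding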
[10] = test system: Sonic hedgehog protein (Shh); test: Sonic hedgehog microarray binding compounds – biochemical, small-molecule microarray, 635/667 nm fluorescence, primary screen (AID 1151); conditions: 635 nm fluorescence, higher = more signal;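 note: Shh protein binding to compounds spotted on small-molecule microarray slides; score combines spot fluorescence intensity with signal-to-noise across triplicate slides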

Torsin-1A (Homo sapiens), sequence (O14656 whole entry, looked up): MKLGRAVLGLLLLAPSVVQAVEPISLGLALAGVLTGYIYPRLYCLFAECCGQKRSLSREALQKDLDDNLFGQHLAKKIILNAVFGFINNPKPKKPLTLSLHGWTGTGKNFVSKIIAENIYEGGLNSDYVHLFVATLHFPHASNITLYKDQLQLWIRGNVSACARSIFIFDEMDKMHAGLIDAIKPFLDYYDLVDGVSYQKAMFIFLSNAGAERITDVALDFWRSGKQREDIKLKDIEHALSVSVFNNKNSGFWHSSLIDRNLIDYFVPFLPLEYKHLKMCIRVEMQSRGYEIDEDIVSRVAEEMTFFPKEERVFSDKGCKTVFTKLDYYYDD
Streptavidin (Streptomyces avidinii), sequence (P22629 whole entry, looked up): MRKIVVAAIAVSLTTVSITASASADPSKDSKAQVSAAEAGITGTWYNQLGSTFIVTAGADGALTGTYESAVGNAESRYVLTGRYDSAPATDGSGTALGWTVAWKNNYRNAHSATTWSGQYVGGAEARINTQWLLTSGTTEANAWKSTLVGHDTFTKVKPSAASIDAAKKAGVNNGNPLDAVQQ

Structure (SMILES) | composite z-score [1] | z-score [2] | z-score [3] | z-score [4] | z-score [5] | composite z-score [6] | composite z-score [7] | composite z-score (Torsin-1A (Homo sapiens) [8]) | composite z-score (Torsin-1A (Homo sapiens) [9]) | composite z-score [10]
C[C@H]1Cc2c(COc3ccccc3)nc3c(c2CO1)CN(CCOc1ccccc1)CC3 | 0.0543 | -0.491 (inactive) | -1.96 (inactive) | 3.54 (inactive) | -0.632 (inactive) | 0.426 | -0.157 | 0.53 | 0.217 | 1.21
CCN1C(=O)[C@@H]2[C@H]3C(=CC[C@@H]2C1=O)C1(OCCCO1)[C@H]1O[C@H]1[C@H]3O | 0.36 | -8.11 (active) | 0.291 (inactive) | 0.196 (inactive) | 23.3 (active) | 1.13 | 0.0513 | 0.616 | 1.09 | 0.956
C=CC[C@@H]1C=C[C@H](ON=C[C@@H](C)[C@H](OCc2ccccc2)C(C)C)[C@@H](CO)O1 | -0.2 | -1.39 (inactive) | 0.787 (inactive) | 1.31 (inactive) | 0.3 (inactive) | -1.32 | -0.238 | -0.617 | -0.396 | -0.119
COc1cccc([C@H]2Oc3ccc(OC)cc3C(=NOC(C)CN3CCCCc4nc(C)c(C)cc43)[C@@H]2O)c1 (stereo not given in full) | 0.292 | -1.77 (inactive) | 0.979 (inactive) | 5.7 (inactive) | 0.323 (inactive) | -0.519 | -0.024 | 0.242 | -0.14 | 0.291
O=c1n(Cc2cc3c(cc2Cl)OCO3)c(=O)n2n1CC[C@@H]1C(=NOCc3ccccc3)[C@H]3O[C@H]3[C@@H](O)[C@@H]12 | 0.141 | -0.742 (inactive) | 0.692 (inactive) | 0.16 (inactive) | 1.87 (inactive) | 0.767 | -0.0509 | 0.582 | 0.223 | 0.365
CCCNC(=O)OC[C@H]1O[C@H](CCON=C(C)CCN2CCCc3nc(C)c(C)cc32)C=C[C@@H]1Oc1ccc(OC)cc1 | 0.146 | -2.37 (inactive) | -0.489 (inactive) | 2.72 (inactive) | 0.367 (inactive) | 0.668 | 0.0028 | 0.182 | -0.0347 | 0.368
C#CCCCON=C1C[C@@H](O)[C@@H](O)[C@@H]2[C@@H]3C(=O)N(c4cccc(Oc5ccccc5)c4)C(=O)[C@@H]3CC[C@H]12 | -0.591 | -0.593 (inactive) | 0.0591 (inactive) | -0.57 (inactive) | -0.236 (inactive) | -0.77 | -0.191 | 0.32 | 0.855 | -1.01
CC(C)=CCCC(C)=CCON=C1C[C@@H](O)[C@@H](O)[C@@H]2[C@@H]3C(=O)N(Cc4ccccc4)C(=O)[C@@H]3CC[C@@H]12 | 0.292 | 0.18 (inactive) | 0.603 (inactive) | -0.478 (inactive) | -0.0093 (inactive) | -0.0277 | -0.157 | 0.925 | 0.293 | 1.88
O=C1CCCC=C1C(CCc1ccccc1)OC(=O)c1ccc(Br)cc1 (stereo not given) | -0.223 | -3.61 (inactive) | 0.96 (inactive) | 0.111 (inactive) | 0.171 (inactive) | 0.0598 | -0.218 | -0.249 | 0.0696 | -0.115
CON=C(C)CCC(=O)OC[C@H]1O[C@H](c2ccccc2)C=C[C@@H]1Oc1ccc(OC)cc1 | 0.564 | -0.539 (inactive) | -0.38 (inactive) | 1.88 (inactive) | -0.0322 (inactive) | 0.0584 | -0.0963 | 0.0952 | -0.013 | 0.556
CCOC(=O)[C@H](Cc1ccccc1)NC(=O)CCC1CC(OC(=O)NCCc2ccc(F)cc2)CC2(CCCC(COC(=O)NCCCN3CCCC3=O)O2)O1 (stereo not given in full) | 0.126 | -1.04 (inactive) | -1.68 (inactive) | -0.165 (inactive) | 0.0137 (inactive) | 0.625 | -0.206 | 0.144 | 0.321 | 0.733
CO[C@H]1COC(=O)[C@@H](Cc2ccccc2)NC(=O)[C@@H](C)COC(=O)CCC[C@@H]1C | 0.0124 | -0.382 (inactive) | -0.0381 (inactive) | -1.21 (inactive) | -0.596 (inactive) | -0.343 | -0.285 | 0.656 | 0.187 | 0.787
CO[C@H]1COC(=O)[C@@H](C)COC(=O)[C@@H](OCc2ccccc2)C=C[C@@H]1C | 0.007 | -0.0174 (inactive) | 0.304 (inactive) | -0.0293 (inactive) | -0.803 (inactive) | -0.136 | -0.016 | 0.743 | -0.253 | 0.214
CO[C@@H]1COC(=O)CC=C[C@H](C)[C@H](OC)COC(=O)[C@H](C)NC(=O)CC=C[C@H]1C | -0.0631 | -0.0558 (inactive) | 0.938 (inactive) | 0.159 (inactive) | -0.463 (inactive) | -0.369 | -0.133 | 1.57 | 0.63 | 2.09
